The structures appear in SMILES notation. Inconclusive results are not listed. Active and inactive are the calls of the source. The limit is not given here; nearly all actives have IC50 up to about 30 µM.

The test can be described thus: growth inhibition of DIPG cells – cell-based, MIPE5.0 library, qHTS (AID 1347068).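 As to IC50: cells exposed to compound for 48 hours before viability readout.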 The following applies: SU-DIPG-XXV viability.
`N#Cc1ccnc(N2C(=O)CC[C@H]2C(=O)N(c2cncc(F)c2)C(C(=O)NC2CC(F)(F)C2)c2ccccc2Cl)c1` (stereo partly drawn): the call was inactive. `Cc1ccc(-c2ccc3ncc4c(c3n2)n(C2CCN(C(=O)[C@H](C)O)CC2)c(=O)n4C)cn1`: the 50% inhibitory concentration (IC50) was 0.417 µM (active).

For the compound `COc1ccc(N(C)c2nc(C)nc3ccccc23)cc1`, the IC50 is 0.0166 µM (active).

On to `C1=C/COCc2cc(ccc2OCCN2CCCC2)Nc2nccc(n2)-c2cccc(c2)COC/1`, for which the concentration for half-maximal inhibition (IC50) is 2.95 µM (active). With `Cc1ncc(NC(=O)c2cccc(C(F)(F)F)c2)cc1-c1cnc(OC2CCOCC2)c(N2CCOCC2)c1`, the concentration for half-maximal inhibition (IC50) is 18.6 µM (active). `CCCC(CCC)C(=O)Nc1ccn([C@@H]2O[C@H](CO)[C@@H](O)C2(F)F)c(=O)n1`: the compound was called inactive. The same measure, in the same setting: the same measure for `CN1C(=O)[C@@H](NC(=O)c2n[nH]c(Cc3ccccc3)n2)COc2ccccc21`: “inactive”.

On to `O=C(/C=C/c1ccc2ccc(C(F)(F)F)cc2n1)c1ccncc1`, for which the IC50 is 7.42 µM (active). As to `CC(C)n1cc(-c2ccc3c(c2)N(C)CC3)c2c(NS(=O)(=O)c3ccn(C)n3)ccnc21`, the call was inactive. For `CN1CCN(c2ccc(Nc3ncc4cc(C#N)c(=O)n(C5CCCC5)c4n3)cc2)CC1`, the half-inhibitory concentration (IC50) was 4.17 µM (active). Still for that read-out and setting: then `CCn1c(=O)c(-c2ccc(-c3cncs3)cc2Cl)cc2cnc(Nc3ccc(N4CCN(C)CC4)cc3)nc21`, with 10.5 µM (active). For `CS(=O)(=O)c1ccc(Oc2cc(F)cc(C#N)c2)c2c1[C@H](O)C(F)(F)C2`, the result was inactive.

Turning to `Cc1ccc(NC(=O)NCc2ccc3c(c2)CN(C2CCC(=O)NC2=O)C3=O)cc1Cl` (stereo not drawn), the IC50 is 0.00372 µM (active).

Source of the values: PubChem BioAssay.
